This assay addresses Interleukin-8 (IL8, CXCL8), C-terminal His-tagged (Homo sapiens, UniProt P10145 SEQ:1-72). In words: competition; competition TR-FRET; G18C. As to conditions: tags: C-terminal 6xHis (Sino Biological); ssRNA; 2'-F G, 2'-OMe A/C/U, 5' C6NH2, 3' idT. As for the experimental part:
To better understand the sequence requirements and to confirm the stem structures of members of the Aptamer 3 family as determined from sequence covariation analysis from both the primary and secondary (degenerate) selections, a series of variants which included mutations and deletions to the predicted stems were synthesized and screened (Table 24). Activity of each of these variants were tested using a time resolved competition TR-FRET assay in which the labeled parent Aptamer 3 was competed with increasing concentrations of unlabeled variants for binding to IL8 (FIG. 14). Briefly, 2-fold dilutions of thermally equilibrated aptamers were made in TR-FRET Buffer (50 mM MOPS, pH 7.4, 125 mM NaCl, 5 mM KCl, 50 μM CHAPS, 0.1 mg/mL BSA, 1 mM CaCl₂, and 1 mM MgCl₂). 5 μL of aptamer or control solution was added to 5 μl mix of 10 nM C-terminal His-tagged-IL8, 60 nM ALEXA FLUOR® 647-labeled Aptamer, and 5 nM anti-His-Eu (Perkin Elmer) in a black wall low volume 384 well plate (Greiner). For control, 5 μl of 1000-fold excess of unlabeled parent aptamer or 5 μl TR-FRET buffer alone was added to the mix of ALEXA FLUOR® 647-labeled aptamer, His-IL8, and anti-His-Eu. The plate was covered with a plate seal and subsequently incubated in the dark for 1 hour at room temperature. The plate was read on a Biotek CYTATION™ 5 plate reader. […]
(In general: Time-resolved FRET reads energy transfer from a long-lived donor to a nearby acceptor.)
UGAUGACGGUAGAUUACCGGUAGAGUGACCGCAUCU yielded a binding signal of over 10 fold worse than Aptamer 3.

The values above are taken from US20210230599, “STEM-LOOP COMPOSITIONS AND METHODS FOR INHIBITING INTERLEUKIN-8” (VITRISA THERAPEUTICS, INC., published 2021).
